Hit rate of the full screen: of about 340,000 compounds, about 3,300 (0.97%) were called active. About 9% were inconclusive and are not listed. Calls follow the shape of the dose curve; as a rule, active = well fitted inhibition curve with a large enough effect; inconclusive = small, poorly fitted or top-dose-only effect, or effect the other way; inactive = flat fitted curve, though single readings scatter. The list shows a part of the results.
Potency is read from the fitted curve at half-maximal effect.

The nature of the experiment: qHTS Assay for Modulators of miRNAs and/or Inhibitors of miR-21. Also: nearly all actives have a fitted effect of over 55% in size. The settings on record: HeLa miR-21-FLuc reporter, luciferase luminescence, 48 h; actives lower the signal. A digest of the protocol:
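Compounds were titrated across several concentrations (up to approximately 40 uM) and incubated 48 hours with HeLa miR-21-FLuc reporter cells (miR-21 target sequence downstream of FLuc, endogenous miR-21). Readout was firefly luciferase luminescence after lytic detection reagent.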
Take `O=C(Nc1ccc(Cl)cc1Cl)c1ccc2ncsc2c1`: the Potency was 2.33 µM (active).

Regarding `O=C(OCc1csc(-c2ccccc2)n1)c1ccccc1O`, the Potency was 9.27 µM (active).

On to `COc1ccccc1NC(=O)C/C(C)=N/NC(=O)c1ccccn1`, for which the Potency is 1.85 µM (active).

Regarding `COc1ccccc1NC(=O)Nc1nnc(C(C)C)s1`, the Potency was 14.7 µM (active).

With `Fc1ccccc1CSc1nnc(-c2cccs2)o1`, the Potency is 3.29 µM (active).

Consider `O=C(N/N=C1\CCc2ccccc21)c1ccccc1Cl`, for which the Potency is 1.85 µM (active).

As to `COc1ccc(-c2nnc(SCC(=O)c3cccs3)o2)c(OC)c1`, the Potency was 6.56 µM (active).

As to `N/C(=N\OC(=O)COc1ccc(Br)cc1Cl)c1ccncc1`, the Potency is 0.927 µM (active).

For the compound `O=C(O)c1cccc(N/N=C/c2cc(Br)cc(Br)c2O)c1`, the Potency was 5.21 µM (active).

With `O=c1cccccc1NN=C1CCCCC1`, the Potency was 11.7 µM (active).

Regarding `O=C(OCC(=O)N1CCOCC1)c1ccccc1Cc1ccccc1`, the Potency was 2.93 µM (active).

On to `Cc1cc(CC(C)C)n(-c2nc3ccccc3c(=O)n2OCC(=O)N(C)C)n1`, for which the Potency is 18.5 µM (active).

In the case of `c1ccc2c(COn3nnc4ccccc43)cccc2c1`, the Potency was 2.61 µM (active).

On to `CCCNc1ccc(C(=O)OCC)cc1[N+](=O)[O-]`, for which the Potency was 16.5 µM (active).

Regarding `COc1ccc(C2CC(=O)N(C)c3ccccc3S2)cc1OC` (configuration not stated), the Potency is 18.5 µM (active).

In the case of `Cc1ccc(NC(=O)c2cnc3ccccc3n2)cc1C`, the Potency is 1.31 µM (active).

With `CCn1cnc2cc(NCc3ccccc3Cl)ccc21`, the Potency was 11.7 µM (active).

For the compound `O=C(NCC1CCCO1)c1cc(-c2ccccc2F)no1` (configuration not stated), the Potency is 14.7 µM (active).

Consider `Cc1nc(NC(C)C)c2cnn(CCc3ccccc3)c2n1`, for which the Potency is 14.7 µM (active).

As to `O=c1cc(-c2ccccc2Cl)oc2cc(O)cc(O)c12`, the Potency is 10.4 µM (active).

Turning to `CCCc1ccc(-c2cc(NC(=O)CSc3n[nH]c(N)n3)n(-c3ccccc3)n2)cc1`, the Potency was 18.5 µM (active).

For `O/N=C/c1ccc(OCc2ccccc2)c(Cl)c1`, the Potency was 2.07 µM (active).

With `Oc1ccc(NC(=S)N=Nc2c(O)[nH]c3ccccc23)cc1`, the Potency was 11.7 µM (active).

Take `O=C(OCc1ccccn1)c1ccc(COc2ccc3ccccc3c2)o1`: the Potency was 6.56 µM (active).

With `CCc1ccc(-n2nnc(-c3nc(-c4cccs4)no3)c2N)cc1`, the Potency is 1.17 µM (active).

Turning to `Fc1cccc(Cl)c1CSc1nnc(-c2ccncc2)o1`, the Potency was 14.7 µM (active).

As to `COc1ccc(OC)c(N/C(C)=C/C(=O)c2ccccc2)c1`, the Potency was 7.36 µM (active).

`CN(C(=O)c1cc(-c2ccccc2)on1)C1CCCCC1`: the Potency is 2.07 µM (active).

Take `COc1ccc(/C(C)=N/Nc2ccccc2Cl)c(O)c1`: the Potency was 8.26 µM (active).

For `CCn1cnc2cc(NCc3ccc(Br)cc3)ccc21`, the Potency is 3.29 µM (active).

Consider `COc1cc(C)ccc1OCCCOc1ccccc1Br`, for which the Potency is 14.7 µM (active).

Take `O=C(Nc1ccc2oc(-c3ccccc3Cl)nc2c1)c1ncn[nH]1`: the Potency is 0.927 µM (active).

For the compound `CC(=O)c1ccc(NC(=O)c2cc(Cl)sc2Cl)cc1`, the Potency is 1.47 µM (active).

For the compound `Cc1ccc2c(C)c(C(=O)N(C)C(C)c3ccon3)oc2c1C` (configuration not stated), the Potency is 16.5 µM (active).

As for `CCOC(=O)c1c(C)[nH]c(C(=O)OCc2ccccc2F)c1C`, the Potency was 0.414 µM (active).

As for `O=C(Nc1nc2ccccc2s1)Nc1ccc(F)cc1F`, the Potency is 0.736 µM (active).

Turning to `C1=Nc2ccccc2CN1c1ccccc1`, the Potency is 5.85 µM (active).

`Cn1c(-c2ccc3nc(N)sc3c2)nc2cc(N)ccc21`: the Potency is 18.5 µM (active).

Regarding `O=C(NC1CCCC1)c1cc(-c2cccs2)on1`, the Potency is 2.33 µM (active).

In the case of `Cc1cccc(OCc2nc3ccccc3n2C)c1`, the Potency was 16.5 µM (active).

In the case of `c1ccc(-c2nnc(-c3ccccc3)nn2)cc1`, the Potency was 2.07 µM (active).

With `O=C(N/N=C/c1cccc(F)c1)NC1CCCCC1`, the Potency was 16.5 µM (active).

`N/C(=N\OC(=O)COc1ccc(Br)cc1Cl)c1ccccn1`: the Potency is 0.117 µM (active).

With `C#CC(C)(C)NC(=O)c1ccc(-c2ccccc2F)cc1`, the Potency was 5.85 µM (active).

For the compound `C=C(C)C1CC=C(C)/C(=N/NC(=O)c2ccoc2C)C1` (configuration not stated), the Potency was 4.65 µM (active).

In the case of `CCCCOc1ccc2c(c1)C(=O)c1cc(O)ccc1-2`, the Potency is 5.85 µM (active).

For `CC12CN3CCN(CC(C3)/C1=N\NC(=O)c1ccccc1N)C2`, the Potency was 10.4 µM (active).

For the compound `O=C(COC(=O)c1cccs1)c1ccc2c(c1)OCCO2`, the Potency is 3.69 µM (active).

Turning to `O=C(O)c1ccc(-c2nc(-c3ccccc3)cs2)cc1`, the Potency is 2.61 µM (active).

For the compound `COc1ccc(/C=N/n2c(N)nc3ccccc32)cc1OC`, the Potency is 16.5 µM (active).

In the case of `COc1ccc(-c2cc(C(=O)c3c(N)n(C)c(=O)n(C)c3=O)c3ccccc3n2)cc1OC`, the Potency is 4.65 µM (active).

Consider `Cc1ccc(-c2nnc(NC(=O)c3ccco3)s2)cc1`, for which the Potency is 1.47 µM (active).

In the case of `COc1ccc(-n2ncc3c(N4CCCc5ccccc54)ncnc32)cc1`, the Potency is 0.414 µM (active).

For the compound `Cc1cc(C(=O)CSc2ccccc2)cc(C)c1O`, the Potency was 9.27 µM (active).

On to `COc1ccc(-c2nc(C#N)c(NCc3ccco3)o2)cc1`, for which the Potency is 9.27 µM (active).

Regarding `CCn1c(C)cc(C=C2C(=O)c3ccccc3C2=O)c1C`, the Potency is 13.1 µM (active).

On to `CC(C)c1ccc(CNc2n[nH]c(-c3ccco3)n2)cc1`, for which the Potency is 2.07 µM (active).

For the compound `CCN(CC)CCCNC(=S)Nc1ccc(Br)cc1`, the Potency is 2.93 µM (active).

As to `CC(C)(C)C(=O)c1cnc(Nc2ccccc2)s1`, the Potency is 2.33 µM (active).

As to `Clc1ccc(COn2nnc3ccccc32)c(Cl)c1`, the Potency was 2.61 µM (active).

For `COc1cc(OC)cc(C(=O)NCC(=O)OCc2nc3ccccc3s2)c1`, the Potency is 0.464 µM (active).

In the case of `Cc1sc(NC(=O)C2C3CCC(O3)C2C(=O)O)nc1-c1ccc(CC(C)C)cc1` (configuration not stated), the Potency was 3.69 µM (active).

With `COC(=O)c1ccc(NN=Nc2ccc(C)cc2)cc1`, the Potency is 2.07 µM (active).

Take `CC(=O)c1sc(NC(=O)c2ccc(C)c(C)c2)nc1C`: the Potency is 0.585 µM (active).

Take `Cc1cc2cc(CCNC(=O)c3cccs3)c(=O)[nH]c2cc1C`: the Potency is 3.69 µM (active).

`CC1CCC/C(=C\Nc2ccc(C(=O)O)cc2)C1=O` (configuration not stated): the Potency is 0.585 µM (active).

Turning to `O=C(CSc1nnc(-c2ccc(C(F)(F)F)cn2)o1)Nc1cccc(Cl)c1`, the Potency was 4.14 µM (active).

For the compound `O=C(Nc1cccc(F)c1)Nc1ccc2c(c1)CCC2`, the Potency is 0.736 µM (active).

As for `Cc1ccc(NC(=S)NNC(=O)c2nn(C)c(C)c2Cl)cc1`, the Potency was 5.85 µM (active).

As to `O=C(O)c1ccccc1N/N=C/c1cc(Br)cc(Br)c1O`, the Potency was 2.07 µM (active).

Consider `C/C(=N\Nc1ccc(Cl)c(C(=O)O)c1)c1ccc[nH]1`, for which the Potency is 14.7 µM (active).

On to `Cc1ccc(-c2nc3ccccc3s2)cc1NC(=S)NC(=O)/C=C/c1ccco1`, for which the Potency is 10.4 µM (active).

For `COc1ccc(-c2noc(-c3ccccc3Cl)n2)cc1OC`, the Potency is 1.47 µM (active).

In the case of `C/C(CC(=O)NCc1ccccc1Cl)=N/NC(=O)c1ccccn1`, the Potency is 8.26 µM (active).

With `CCCCOC(=O)c1sc2nc(C)cc(C)c2c1N`, the Potency was 5.85 µM (active).

As for `S=c1[nH]nc(-c2ccc(Cl)cc2Cl)n1-c1ccccc1`, the Potency is 5.21 µM (active).

`Cc1ccccc1-c1nnc(CN2CCC(C)CC2)o1`: the Potency was 14.7 µM (active).

Regarding `Cc1ccc2nc(-c3ccc(C)c(NC(=O)CSc4ccc(Cl)cc4)c3)oc2c1`, the Potency was 2.07 µM (active).

In the case of `COc1cc(C)ccc1OCc1cc(C(=O)N(C)CCCN2CCOCC2)no1`, the Potency is 6.56 µM (active).

`COc1ccc(-c2cn3cc(Cl)ccc3n2)cc1OC`: the Potency was 13.1 µM (active).

With `Cc1ccc(C2=NNC3(CCOC(C)(C)C3)S2)cc1` (configuration not stated), the Potency is 3.69 µM (active).

As to `COc1cc(/C=N/Nc2ccccc2C(F)(F)F)ccc1O`, the Potency is 16.5 µM (active).

Take `COc1cccc(N2CCN(C(=O)c3ccc4nc(N5CCC(C)CC5)sc4c3)CC2)c1`: the Potency is 1.47 µM (active).

Turning to `Cc1cc(N/C=C/C(=O)c2ccccc2)ccc1Br`, the Potency was 0.369 µM (active).

With `S=C(c1ccc(-c2ccccc2Cl)o1)N1CCCCC1`, the Potency is 3.29 µM (active).

`COC(=O)c1cc2c(ccn2-c2ccc(F)cc2)n1Cc1ccc(OC(C)=O)cc1`: the Potency is 18.5 µM (active).

As to `COc1ccccc1CC(=O)NCc1csc(-c2cccs2)n1`, the Potency is 6.56 µM (active).

In the case of `COc1ccc(-c2cc3ccc(OCC(C)=O)cc3oc2=O)cc1OC`, the Potency is 3.69 µM (active).

Regarding `CSCc1ccc(C(=O)Nc2ccc(C(N)=O)cc2)cc1`, the Potency is 1.65 µM (active).

In the case of `Cc1ccc(-c2nc3cnccn3c2Nc2ccccc2)o1`, the Potency is 16.5 µM (active).

Regarding `CCc1ccc(NC(=O)c2n[nH]c(=O)c3ccccc23)cc1`, the Potency is 1.04 µM (active).

`COc1ccc(-c2csc(NCc3ccco3)n2)cc1C`: the Potency was 5.85 µM (active).

Take `COc1ccc(OCc2cc(C(=O)N3CCCC(OC)C3)no2)c2ccccc12` (configuration not stated): the Potency is 16.5 µM (active).

For the compound `Cc1nn(-c2ccccc2)c(Cl)c1/C=N/NC(=O)c1ccccc1F`, the Potency is 4.65 µM (active).

On to `COC(=O)c1ccc(COn2nnc3ccccc32)cc1`, for which the Potency is 1.31 µM (active).

With `O=C(N/N=C1/CC2C=CCC12)c1cccs1` (configuration not stated), the Potency is 11.7 µM (active).

With `Cc1ccc(OCC(=O)O/N=C(\N)c2ccccn2)cc1`, the Potency is 3.29 µM (active).

With `COc1ccc(C2Nc3ccccc3C(=O)N2c2ccc(Cl)cc2)cc1Cn1cc([N+](=O)[O-])cn1` (configuration not stated), the Potency is 0.736 µM (active).

As for `Cc1ccc2nc3sc(C(=O)NCc4ccco4)c(N)c3cc2c1`, the Potency is 0.521 µM (active).

With `CC(CC(=O)c1cccs1)CC(=O)c1cccs1`, the Potency was 11.7 µM (active).

For the compound `Cc1ccccc1OCCSc1nnc(C)n1-c1ccccc1`, the Potency is 14.7 µM (active).

On to `CCOc1ccc(NC(=O)c2cccs2)c([N+](=O)[O-])c1`, for which the Potency was 0.826 µM (active).

In the case of `COc1ccc(C2=NN(C(C)=O)C(c3cccs3)C2)cc1OC` (configuration not stated), the Potency is 8.26 µM (active).

`O=C1CCn2nc(-c3ccc(Cl)cc3)cc2N1`: the Potency is 6.56 µM (active).

On to `CCc1ccc(C(=O)Nc2ccc3nc(C)ccc3c2)cc1`, for which the Potency is 3.29 µM (active).

In the case of `COCC(C)N=C1NN=C(c2c[nH]c3ccccc23)CS1` (configuration not stated), the Potency was 6.56 µM (active).

Turning to `CSc1ccc(NC(=O)NCc2ccccc2)cc1`, the Potency is 9.27 µM (active).

(Values after PubChem BioAssay AID2289 (National Center for Advancing Translational Sciences (NCATS), 2010).)
